According to the supplement of paper PMC11417369:
Over roughly 25,000 sequences, “ln(normalized median fluorescence intensity)” has its median near 7.1; the highest 2% begin near 10. This is one part of a sample in which the highest values are shown more often than they occur.

test system: PfSIP2 AP2 domain 1 (GST-tagged); experiment: gcPBM binding intensity (ln(normalized median fluorescence intensity)); higher = stronger DNA binding
Method in brief: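 DNA-binding domains from P. falciparum, fused to GST and produced in E. coli, were put on an Agilent 4 × 180k double-stranded probe array for 1 h in 1× PBS holding 1% milk, 0.2 mg/ml BSA, 0.5% salmon testes DNA and 0.03% Triton X-100. Probes were primer-extended, 36 bp long and drawn from intergenic genomic regions, with negative controls included. After Alexa488 anti-GST antibody detection and a 488 nm scan, binding intensity was set as the highest Masliner-normalised natural-log median intensity across replicate spots of either probe orientation.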

Row | Sequence | gcPBM binding intensity (ln)
1 | TTTTGTTATTTTTCAGTGCAATATGATAATAATATA | 7.72
2 | TTTTTTAAAAGAAAATAAAAAATAAGCATAATATGA [CACACA_negctrl_site1574] | 7.06
3 | AAAAAAAAAAAGTGCACACATAAAAATATGATCTAA [CACACA_site572] | 11.5
4 | TATATATTTTTATGTGTGCACTGTTTCATAAAAGAA | 10.9
5 | TATGTATGTTAGTGTGCACACATAAATATTATATAT [CACACA_site9121] | 9.26
6 | TGGGAAAAAATATATGCACACCCCCCAAAAAAAAAA [CACACA_site8696] | 10.8
7 | TTCAAACATATTAATTGTACATACAACAAAACCATG [XGTACX_site5149] | 7.13
8 | TAATAATAATTAAATTGTACATATAATATAATATAA [XGTACX_site8554] | 7.15
9 | ATCATATTTTTATGTGTGCACTTTTTTTTTTTTTTT [GTGCAC_site9555] | 10.8
10 | TACAAATATATAAAATGTACATATATATACATATTA [XGTACX_site3029] | 6.92
11 | AAAAAACGCACTCGTACACACATATTTTCTTTCTAA [CACACA_site3089] | 8.76
12 | ATATATATATATGTAGTGCATTTTATATATAATATT | 9.01
13 | AAAATTAGATTATGCACACACACTTAAAAATAATAA [CACACA_site1975] | 8.5
14 | TGTAAATTATAACGTGCACACATATTTAAAATGAAA [CACACA_site8915] | 10.6
15 | AGGAAAAACTTGAATGCATGCGCACATTCTAGTTTG [TGCATGCA_site776] | 6.99
16 | GTTCTAAATATTATTGCATGTTGCACGTTTCTCTGT [TGCATGCA_site159] | 7.65
17 | TTAAAAATAAATTCATGTACATAATATATATATATA [XGTACX_site7908] | 9.25
18 | TCGAATATCTTATAGGTGCATCATAAATACATATGT | 10.8
19 | AACACACACATATATATATATATATATATATATATA [GTGCAC_negctrl_site573] | 9.64
20 | TTTTTTTTGATTTGTTTGCACTTATTTCCACAATAA | 8.23
21 | TATTTTCTCGTTTGCATGCACCTTATTTTATGTGGT [GTGCAC_site9470] | 10.8
22 | CACCTCAATATTCACATACACACAATATCATCGAAG [CACACA_site1675] | 7.33
23 | ATATATATATATATATGTACATATATTTGTAATGTC [XGTACX_site8074] | 9.37
24 | AGTCATATAAATAGTAGTACTGTGTGTGAAGAAAAA [XGTACX_site5056] | 7.42
25 | TTAATATTGTATCCAAGTACACAAATTATTATATTT [XGTACX_site8067] | 7.11
26 | TCCCTGATGTTATTTAATATACCATAAAAAAAAAAA [CACACA_negctrl_site1472] | 7.22

Row | Sequence | gcPBM binding intensity (ln)
27 | ATAGTTTTATATAAATGTACAAATGATTTCAAATAG [XGTACX_site8236] | 7.08
28 | TTTTGTAGTTTATAAATAAAAGAGAATATGGTGCTT [CACACA_negctrl_site413] | 7.7
29 | GTTACTGCATACATAACACACATATTCAAAACCCAT [CACACA_site5856] | 7.13
30 | TGTGCGGAAATAAGTGCACACATAGATATATGTATT [CACACA_site9227] | 10.8
31 | AAAGAATTTGCATATACACACAAAAAAATAAATACA [CACACA_site4373] | 7.03
32 | ATGTTATATATGTATTGTACGTATTTTGTATATTAT [XGTACX_site6607] | 7.4
33 | ATATCAAATAATTTAGTGCACTTTTTTTTTTCTTTT [GTGCAC_site9629] | 10.4
34 | AAAAAAAAAAAAAAAAAAATATATTATATATATATA [XGTACX_negctrl_site467] | 9.19
35 | GTGTATTTTGTGCGCACACACATGCAAAAAGAAATA [CACACA_site6660] | 9.54
36 | CCAACATGCCCACGCACACACAAAAAAAGCATGCAT [CACACA_site4217] | 7.23
37 | TGATCAAATAAGTTTGCATGTCAACAATGCATATAT [TGCATGCA_site1025] | 7.19
38 | TTTTGTTTTAATTTTATTTGATTTTATTTGATTTAT [CACACA_negctrl_site692] | 6.69
39 | AAAAATAAAGGGTGTGCACACAAAAATATATATATA [CACACA_site1727] | 9.1
40 | ATAAACATATAAAAAGTGCATATTCATATATCTACT | 8.7
41 | TATAGATAAGAATATGCACACATTTTATTTTTTTTT [CACACA_site1982] | 7.16
42 | GTACATTGTAAGGATGGAAAAGCTAAACATTATAAT [XGTACX_negctrl_site339] | 6.99
43 | CACCCGCACGTATTTGCACACATTGCCACGTAATTA [CACACA_site5786] | 7.76
44 | ATGTTTTAATGAGGTTTGCACTATATTTTAATGAAC | 8.64
45 | TTTTTGTTACCTATTGTGCACTTCATATAAATTAAA | 10.8
46 | TGTTTTTCATAGTGCACACATAACCAAAAATAGTAT [CACACA_site3150] | 10.8
47 | GTTGTGTAATTCGTAACACACATAAAATATATATAA [CACACA_site6059] | 6.97
48 | TATTTTTGGTTATGTGTGCACTATGAACAACAAAAT | 10.5
49 | ATAATAAAAATAAGAGAATAAAAATGCAATTTAATG [CACACA_negctrl_site878] | 6.81
50 | TAGGCCTTAAATCGTGTGCACTTTTTTTTTTTTTTT | 10.7
51 | AAAAAAAAAAAAAAAGCACACATATAAATATGAATA [CACACA_site8391] | 7.5
52 | AAACATTTATCAATGAATCTTTTAATAAGTGTAAAG [XGTACX_negctrl_site80] | 6.79

Row | Sequence | gcPBM binding intensity (ln)
53 | CTTATTTTGTTATAAGTGCATTTTTTAAAATTTCTT | 9.64
54 | TATTTTTTTACATATTGTACATAATATAAAACTTAC [XGTACX_site8273] | 7.17
55 | TTTAGTGAGTTTGTTGTGCACTGAAAAAATTACAAT | 10.5
56 | ATATAAGTACGGCATGCATGCACATTTTTTTATTCC [TGCATGCA_site101] | 7.09
57 | AAATGTTGAAAAATATGTACATATTATATATATTAT [XGTACX_site1165] | 7.1
58 | ATATATATTAATATTTGTACATAAAATTATTTCAAT [XGTACX_site5364] | 7.14
59 | TTTTTTTTTTTTTTTGTGCACAATATAATTTTTAAT [GTGCAC_site9747] | 8.64
60 | ATTATTTTTTTTGAAGTGCAATATTATTTTTAATCA | 8.2
61 | AATAAATATCAATACACACACACAAAAGTGAATAAA [CACACA_site3763] | 6.99
62 | AAAAAAAAAAAAAAAGTGCACAGTCGTTTTAAAAAA [GTGCAC_site9848] | 10.7
63 | TAAAAAATTAATAAAGTGCATAAATATTACAATATT | 8.14
64 | TAAATATATATATATAGTACAATATAATTATGATAT [XGTACX_site258] | 7.24
65 | AATGAAAAATGTATCGTTAAAGGGTATCTTAAGGAT [XGTACX_negctrl_site222] | 6.84
66 | GGAAAATACATTCCAGTGCATTAATTTATTCAACGT | 8.59
67 | TATATATATAATGTTTGTACATATTAAATATATATG [XGTACX_site407] | 8.3
68 | CAAAATTAATAAGTCACACACACATCTATAATATAT [CACACA_site6519] | 6.78
69 | ACTAATAATTTGTCGGTGCATAAAATTATTTTTATT [GTGCAC_site9840] | 10.7
70 | AAATGAATTTAACAATGTACACATATATTATAAATA [XGTACX_site1449] | 7.13
71 | TGTGCACGCATATACACACACAAATACAATGATAAA [CACACA_site6656] | 10.6
72 | TTTCTTTATTTATAATAATTTTTTATTAAAAATAGA [CACACA_negctrl_site1610] | 6.78
73 | ATATTTTTATTAGTAGTGCAATTTAGTGTATATATA [GTGCAC_site9542] | 8.39
74 | TATGGAATAAATTTATCCATACATCTTATAACATAT [XGTACX_negctrl_site500] | 6.78
75 | TTTTTTAAAATATATATAATGAATTTTTTTTTTTTT [CACACA_negctrl_site1577] | 7.05
76 | TTACTATGTAAACACACATGCAATATATGTTAAGCC [TGCATGCA_site253] | 6.91
77 | GAAAGAAATAAAGGTGGTACATAAATAAAAACTAAG [XGTACX_site4826] | 7.38
78 | TATATATATATATATGCATGTACATATATTTGTTAT [TGCATGCA_site379] | 9.76

Row | Sequence | gcPBM binding intensity (ln)
79 | ATTATATATATTTATGCACACAAAATATATTATATA [CACACA_site9244] | 7.56
80 | AAGATCGCATGAAATGAACACACATAAAAAAAATAT [CACACA_site9353] | 7.05
81 | TCCATCCACATATATGTACACACATATATATATATA [CACACA_site8970] | 9.43
82 | TAATCATAACTTGATACGCACACGTTATATAAATAA [CACACA_site1579] | 7.02
83 | ATATTATATTGGATGTTGCACTTAACAAAAGGATAT [GTGCAC_site9478] | 8.76
84 | AATTATATTTAGTATATGCACACTTTATGTTTGTTA [CACACA_site2025] | 7.9
85 | ATAATTATATGATGAGTGCACAATAAAAATATCGTT [GTGCAC_site9920] | 10.7
86 | TATTAAATTATATAGACACACATTATGTATATATAT [CACACA_site345] | 7.49
87 | AGAAAAAAACAACATGCACACGCACCCACAAAAAAA [CACACA_site7908] | 10.2
88 | CTTTTTATTTAGGAGGTGCATGTAATACGGAACATA | 10.9
89 | CATCATCTTTTAAAGGTGCATAATAATATTGTTAAT | 11.1
90 | AAAGAATTATATAAGGTGCACGAATGTTTCTTTAAT | 10.9
91 | TATATACATATATGCACACAAAAAAATATATATTTT [CACACA_site1729] | 7.3
92 | TGGCACTAAAAAAATAAACACACAGATTTATATAAT [CACACA_site8386] | 6.8
93 | TTCCTGTTAATTACAACACACAATTTTTATTTTATG [CACACA_site779] | 7.16
94 | TCTATTTTTTATATGGTGCATTGTTCTTATTAATAT [GTGCAC_site9392] | 10.5
95 | AAAAAAAAAAAAGAAAAATATATATATAAATAAATA [GTGCAC_negctrl_site569] | 6.98
96 | AATATTACAATTTGGTGTACAGGTGCACATGCCTCA [XGTACX_site1730] | 11.5
97 | ACACATTATAACAAGGTGCAATTTTTATACACATGT [GTGCAC_site9866] | 10.4
98 | AATATTTTAAGGCACACACACAAAAAAAAAAAAAAA [CACACA_site2890] | 7.22
99 | GATGAGGACAAACACACACACATAAGTTGATACATA [CACACA_site3424] | 7.27
100 | ATTTTAAAAAGGATAGTGCAAATGTTAAAATAGGAC | 8.74
101 | TATTATTATTTTATGGTGCAAAAAAAAAAAAAAAAA | 10.6
